LYPLA1 counter – LYPLA1 (human) inhibition in PME1 counter-screen. O75608. recombinant LYPLA1, FP-Rh probe fluorescence polarization. inhibition, % at 5.9 µM. hit rate 0.16% among 320,000;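 active means inhibition above the mean of all tested compounds plus 3 SD, set per campaign, cut at about 14% in these data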;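 further: inhibitors block serine hydrolase probe labeling of LYPLA1 so polarization falls; 0% = enzyme with DMSO and 100% = wells lacking LYPLA1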
Fam108B counter – counter-screen for RBBP9 inhibitors: inhibitors of mouse Fam108B | AID 1947 | hit rate 0.33% among 300,000 | recombinant Fam108B, FP-Rh probe fluorescence polarization | inhibition, % at 9.51 µM;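 active means inhibition above the screen mean inhibition plus 3 SD, computed separately per campaign, cut at about 18% in these data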;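 further: inhibitors lower polarization as less probe binds the enzyme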
LYPLA2 counter – blocks human lysophospholipase 2, a PME1 counter-screen; recombinant LYPLA2, FP-Rh probe fluorescence polarization; hit rate 0.38% among 320,000; AID 2177; inhibition, % at 5.9 µM;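 active means inhibition above the screen-wide mean plus 3 SD, limit set per campaign, cut at about 26% in these data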;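 further: 0% = LYPLA2 with DMSO and 100% = wells lacking LYPLA2 enzyme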
PREPL inh – inhibitors of human prolyl oligopeptidase-like enzyme PREPL; recombinant PREPL, fluorescence polarization activity-based probe; AID 2751; Q4J6C6; hit rate 0.68% among 320,000; inhibition, % at 5.96 µM; in the data active means inhibition above about 43%;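 further: 0% = enzyme with DMSO and 100% = wells lacking enzyme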
Target sequence (Q4J6C6 whole entry, looked up): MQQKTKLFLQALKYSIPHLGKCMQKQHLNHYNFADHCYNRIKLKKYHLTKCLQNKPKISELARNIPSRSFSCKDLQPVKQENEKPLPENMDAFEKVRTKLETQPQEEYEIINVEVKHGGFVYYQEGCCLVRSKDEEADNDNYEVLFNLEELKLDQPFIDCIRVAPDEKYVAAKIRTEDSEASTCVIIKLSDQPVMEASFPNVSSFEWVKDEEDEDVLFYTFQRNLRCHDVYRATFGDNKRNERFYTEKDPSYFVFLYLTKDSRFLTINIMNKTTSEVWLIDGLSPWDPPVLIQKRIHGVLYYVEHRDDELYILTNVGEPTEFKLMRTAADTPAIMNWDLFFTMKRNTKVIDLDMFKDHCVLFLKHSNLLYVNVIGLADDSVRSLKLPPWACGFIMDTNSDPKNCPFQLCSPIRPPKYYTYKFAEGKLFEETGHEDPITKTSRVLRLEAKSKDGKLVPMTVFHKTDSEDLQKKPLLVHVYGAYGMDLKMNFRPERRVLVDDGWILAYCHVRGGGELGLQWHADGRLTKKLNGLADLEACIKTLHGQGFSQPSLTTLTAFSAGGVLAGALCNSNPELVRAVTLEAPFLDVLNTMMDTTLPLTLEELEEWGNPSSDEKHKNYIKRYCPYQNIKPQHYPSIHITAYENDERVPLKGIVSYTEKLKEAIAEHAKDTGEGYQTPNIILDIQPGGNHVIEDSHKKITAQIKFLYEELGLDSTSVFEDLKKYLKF
MEX-5 binding – C. elegans MEX-5 TCR-2 RNA binding activity. MEX-5/FITC-TCR2 RNA binding, fluorescence polarization; hits give low values. AID 1832. activity score (negative = inhibition of binding), % at 10 µM. hit rate 0.38% among 300,000;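 active means inhibition past about -25% in most replicates, and total fluorescence under double the plate's negative control median, limit read from the data; inconclusive means replicates evenly split on the limit, or fluorescence at least double controls; inactive means too little inhibition in most replicates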;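 further: 0% = DMSO and -100% = 5 µM competing unlabeled TCR2 RNA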
PME-1 inh – blocks human protein phosphatase methylesterase 1; recombinant PME-1, FP-Rh probe fluorescence polarization; hit rate 0.53% among 320,000; AID 2130; inhibition, % at 5.9 µM;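 active means inhibition above the campaign mean of all compounds plus 3 SD, cut at about 26% in these data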;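 further: competitive labeling of PME-1 active site by serine hydrolase directed probe; 0% = PME-1 with DMSO and 100% = wells lacking PME-1 enzyme; inhibitors block probe labeling so polarization falls and inhibition rises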
Fam108b inh conf – Fam108b (mouse) hydrolase inhibition, confirmation assay; shares compounds with Fam108B counter; recombinant Fam108b, FP-Rh probe fluorescence polarization; inhibition, % at 9.51 µM; hit rate 44% among 930; AID 1978;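 active means inhibition above a limit from the primary screen, the mean over all compounds plus 3 SD, cut at about 19% in these data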;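 further: 0% = median of active Fam108b wells and 100% = catalytically dead S170A mutant; inhibitors free the probe so polarization falls as inhibition rises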
Fam108b ABPP HTS – inhibits mouse Fam108b in gel-based ABPP | shares compounds with Fam108B counter | recombinant Fam108b, fluorophosphonate probe | inhibition, % at 20 µM | hit rate 44% among 260; in the data active means inhibition above about 40%
Numbers without * were called inactive; ? = inconclusive; . = no result shown. Compounds with a hit are over-represented: about 1.6% of the library has one in this group of screens.

SMILES | LYPLA1 counter | Fam108B counter | LYPLA2 counter | PREPL inh | MEX-5 binding | PME-1 inh | Fam108b inh conf | others
S=C(NCC1CCCO1)Nc1cc(Cl)c(Cl)cc1Cl (stereo not drawn) | 0.7 | -1.0 | 2.5 | -0.7 | -1.0 | -8.1 | .
CC(=O)Nc1ccc2[nH]c3ccccc3c2c1 | -3.8 | 2.6 | 6.0 | 5.6 | 0.4 | -0.6 | .
CCCC#CCN1CCN(C23CC4CC(CC(C4)C2)C3)CC1 | 0.5 | 18.2* | 2.9 | -7.0 | 2.0 | 3.8 | 0.2
O=C(Nc1ccccc1)c1ccc2nc(-c3ccco3)c(-c3ccco3)nc2c1 | -22.4 | 47.7* | -14.0 | 41.9 | -0.6 | 8.1 | 8.5
CN(CC(=O)Nc1ccc(Cl)cc1)C(=O)c1cccc(S(=O)(=O)NCc2ccccc2)c1 | 0.7 | 0.4 | 4.2 | 7.4 | -2.5 | 7.8 | .
CCCCN1C(Nc2ccccc2)=NC[C@@H]1CC(C)C | -5.9 | 2.8 | -2.6 | 0.7 | . | -10.4 | .
COc1ccccc1/C=N/NC(=O)c1[nH]c(C)c(C(=O)N/N=C/c2ccccc2OC)c1C | -19.1 | -3.7 | -32.5 | -0.4 | -2.6 | -22.5 | .
COc1cccc(CNCc2ccco2)c1O | . | . | . | . | -0.8 | . | .
Cc1ccc(C)c(-n2c3nc(=O)[nH]c(=O)c-3cc3cc([N+](=O)[O-])ccc32)c1 | 5.7 | 26.2* | 10.0 | 20.3 | . | 36.0* | 34.9* | Fam108b ABPP HTS=70.0*
Cc1ccc(S(=O)(=O)N=C2C=C(Sc3ncn[nH]3)C(=O)c3ccccc32)c(C)c1 | . | . | . | . | . | . | . | Fam108b ABPP HTS=95.0*
O=C(Nc1cccc(-c2csc(Nc3cccc(C(F)(F)F)c3)n2)c1)c1cc([N+](=O)[O-])cc(C(F)(F)F)c1 | -6.8 | 18.6* | -10.1 | -2.1 | 0.6 | 2.4 | 2.4
CCCCn1c(N)c(N(CCOC)C(=O)CCCc2nc3ccccc3s2)c(=O)[nH]c1=O | -1.1 | -2.8 | 4.1 | -6.2 | 0.6 | -4.7 | .
O=c1cnnc(NCc2ccccc2)[nH]1 | -2.7 | 22.3* | -2.6 | -3.4 | -0.7 | -4.8 | 2.2
Cc1ccc2[nH]c(C)c(/C=N/Nc3nc4ccccc4s3)c2c1 | 0.4 | 27.1* | -3.9 | 21.3 | -2.4 | 57.9* | 2.6
O=C(O)CC(C(=O)O)N1C(=O)/C(=C/c2ccc(-c3nc4ccccc4s3)o2)SC1=S (stereo not drawn) | 3.4 | 32.4* | 14.7 | 16.5 | 39.6 | -17.3 | -10.6
CCc1ccc(S(=O)(=O)N=C2C=C(Sc3ncn[nH]3)C(=O)c3ccccc32)cc1 | . | . | . | . | . | . | . | Fam108b ABPP HTS=60.0*
Cc1cc(OCC(=O)c2ccc(F)cc2)ccc1N1C(=O)CCC1=O | 3.0 | 1.1 | 1.7 | 17.8 | 0.0 | 0.3 | .
CCCCN(C)CCCNC(=O)CN1N=C(c2ccc(Cl)cc2)CCC1=O | 0.4 | -1.9 | -14.3 | 3.0 | -1.1 | 2.9 | .
O=C1C(Nc2cccc(O)c2)=C(N2CCCCC2)C(=O)c2ccccc21 | 6.4 | 19.6* | 8.0 | 27.4 | -14.1 | 12.6 | 20.5*
COc1ccc(/C=C/C(=O)OCC(=O)NCC2CCCO2)cc1 (stereo not drawn) | -4.3 | 2.4 | 0.3 | 2.8 | 0.0 | -2.2 | .
COc1cc2c(cc1NC(=O)Nc1cccc(C)c1)oc1ccccc12 | -11.6 | 22.5* | 5.6 | 6.0 | 4.2 | 35.8* | 8.1
O=C(C1=C[C@H](c2ccc(Br)cc2)C[C@H](OCCCCO)O1)N1CCN(Cc2ccc3c(c2)OCO3)CC1 | -4.6 | -2.2 | 7.4 | 34.0 | -1.8 | 4.5 | .
CC1(C)O[C@@H]2[C@H](O1)[C@@H](CO)O[C@H]2n1ccc(=O)[nH]c1=O | -0.2 | . | -7.2 | 4.1 | . | 0.7 | .
Cc1ccc(N=Nc2ccc3ccccc3c2O)cc1 | 3.6 | 28.5* | -0.2 | -2.1 | 1.1 | -4.7 | 8.6
CCOC(=O)Cc1csc(NC(=O)c2sc3nc4c(C)cc(C)cc4cc3c2N)n1 | -9.2 | 23.2* | -2.6 | 20.9 | -4.0 | 85.9* | 3.9
SMILES | LYPLA1 counter | Fam108B counter | LYPLA2 counter | PREPL inh | MEX-5 binding | PME-1 inh | Fam108b inh conf | others
O=C(Nc1nc(-c2ccccc2)cs1)c1ccccc1NS(=O)(=O)c1ccc(F)cc1 | -7.0 | 24.0* | 3.4 | 18.4 | -2.6 | 17.7 | 5.5
O=C(N/N=C/c1cc([N+](=O)[O-])cc([N+](=O)[O-])c1O)C(O)(c1ccccc1)c1ccccc1 | -3.0 | . | -7.2 | 7.0 | . | 6.3 | .
COc1ccc2oc(=O)c(-c3csc(Nc4cccc(O)c4)n3)cc2c1 | 1.3 | 34.1* | 15.8 | 35.8 | 0.6 | 47.3* | 39.4* | Fam108b ABPP HTS=100.0*
O=C(Nc1ccc(-c2csc(Nc3ccc(Cl)cc3)n2)cc1)c1cccc(C(F)(F)F)c1 | -10.9 | 49.7* | 6.1 | 17.6 | 1.1 | 26.4* | 67.7* | Fam108b ABPP HTS=95.0*
Cc1cccc2c(N=Nc3ccc(S(=O)(=O)Nc4ccc(Cl)cc4)cc3[N+](=O)[O-])c(O)[nH]c12 | -9.4 | 20.2* | -1.6 | 23.9 | -0.8 | 23.0 | -22.5
Cc1nn(-c2ccccc2)c(Cl)c1/C=N/NC(=O)c1cccc(S(=O)(=O)N2CCCC2)c1 | -4.5 | -6.3 | 3.8 | 12.2 | 1.6 | 1.6 | .
C/C(=N\NC(=O)c1cccnc1)c1cc2ccccc2o1 | -1.4 | -2.6 | 1.9 | 1.1 | -1.0 | 0.5 | .
CCCCNC(=O)c1sc(=S)n2c1[nH]c(=O)c1ccccc12 | 5.2 | 26.8* | 6.7 | 16.6 | -4.5 | 16.7 | 32.4* | Fam108b ABPP HTS=25.0
COc1cccc(C2C3=C(CCCC3=O)Nc3[nH]n(-c4ccccc4)c(=O)c32)c1 (stereo not drawn) | -1.2 | -2.1 | -5.4 | -1.4 | -1.4 | -1.5 | .
CCOC(=O)c1sc(NC(=O)Nc2ccc(Cl)cc2)cc1C | -24.2 | 44.1* | -11.3 | 21.6 | -3.3 | 19.8 | 83.2* | Fam108b ABPP HTS=95.0*
COc1ccc(NS(=O)(=O)c2cccs2)cc1S(=O)(=O)N1CCCCC1 | 1.7 | -3.8 | -6.4 | 4.8 | 3.1 | 2.5 | .
Cc1[nH]c2ccccc2c1/C=N/NS(=O)(=O)c1ccccc1 | -6.5 | 3.3 | -9.1 | 22.1 | 0.7 | 5.4 | .
CSC1=NSC2=NC(=O)/C(=C\c3coc4ccccc4c3=O)C(=N)N12 | -8.3 | 30.9* | -6.5 | 21.0 | . | 17.9 | 53.6* | Fam108b ABPP HTS=5.0
O=C(Nc1cccc(Cl)c1)c1cc(N=Nc2ccc([N+](=O)[O-])cc2Cl)ccc1O | -10.9 | 25.7* | -12.3 | 6.6 | 0.2 | 21.9 | -0.6
Cc1cccc(C(=O)NC2CCCCCCC2)c1 | -3.5 | 3.7 | -1.4 | 2.2 | -1.8 | -6.1 | .
C/C(=C\C(=O)Nc1cscc1C)C(=O)O | -0.1 | 0.0 | 2.2 | 6.0 | 0.3 | 4.8 | .
O=C(O)C1CCCCC1C(=O)NCc1cn2ccccc2n1 (stereo not drawn) | 2.9 | 1.9 | -3.3 | 10.2 | 0.6 | -2.1 | .
COc1ccc(N=Nc2ccc3ccccc3c2)c(O)c1 | -0.6 | -1.1 | -0.3 | 13.2 | -0.9 | 0.6 | .

Screens as filed in PubChem BioAssay.
